Values joined by “and” are separate entries in the source; they are usually repeats but may differ in a detail not shown here. Identical values can stand only once. The campaign covered roughly 220,000 compounds. About 150 (0.068%) were called active. Shown is part of a subset that was picked to be rich in actives. A number with no mark means an inactive call.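 Rule for the calls: active = activation, meaning protection from cell death, of at least 50% relative to plate controls; inactive = activation below 50%.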
experiment: rescue of FADD-deficient Jurkat cells from TNF-alpha death – single concentration, primary screen (AID 463075); conditions: Jurkat FADD-/- TNF necroptosis rescue, ATP luminescence, 24 h; at 10 µM; hits give high values; 0 = TNF only, 100 = no-TNF cells;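 note: necroptosis triggered by 40 ng/mL TNF-alpha added together with compound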

| Structure (SMILES) | activation (protection from cell death) |
| --- | --- |
| Cc1nonc1C(=O)N/N=C/c1ccc(O)cc1 | 1.53% |
| Cc1ccc(O)c(-c2cc(C(=O)NCc3ccccc3)[nH]n2)c1 | -18.4% |
| COc1ccc(-n2c(SC)nc(O)cc2=O)cc1 | 0.231% |
| CC(NC(=S)NNS(=O)(=O)c1ccc(C(C)(C)C)cc1)c1ccccc1 (stereo unspecified) | 5.41% |
| CCC(C)n1c(-c2cc(OC)c(OC)c(OC)c2)nc2nc3ccccc3nc21 (stereo unspecified) | -16.6% |
| NC(=O)c1ccc(NC(=O)COC(=O)C(Cc2ccccc2)NC(=O)c2ccccc2)cc1 (stereo unspecified) | 0.97% |
| O=C(CS(=O)(=O)c1ccc(C(F)(F)F)cn1)NNC(=O)c1ccccc1 | -0.488% |
| CC(=O)Nc1nc2c(s1)C(=O)NCC(C)(C)C2 | 0.16% |
| CCCCCCCNc1nc(Cl)nc(NCCO)n1 | 5.58% |
| CN(C)CCCn1c(SCCN2C(=O)c3ccccc3C2=O)nc2ccccc2c1=O | 0.858% |
| COc1ccc(NC(=O)C2=C(C)NC(=O)NC2c2ccccc2[N+](=O)[O-])cc1 (stereo unspecified) | 0.73% |
| C/C(=N\N=C(N)N)c1ccc(Cl)cc1 | 2.76% |
| Cc1nnsc1C(=O)NCc1c(F)cccc1Cl | 72.6% (active) |
| Cn1c(S(=O)(=O)O)nc2ccccc21 | 1.18% |
| CCCN=C1NC(=O)C(CC(=O)NCCc2ccc(OC)c(OC)c2)S1 (stereo unspecified) | 1.06% |
| CNC(=O)c1c(NC(NC(=O)c2ccco2)C(=O)c2ccc(Cl)cc2)sc2c1CCCC2 (stereo unspecified) | 0.421% |
| CCN=c1sc(C(=O)Nc2ccccc2)c(C)n1CC | 1.57% |
| c1ccc(C2c3[nH]c4ccccc4c3CCN2Cc2cccn2-c2cccnc2)nc1 (stereo unspecified) | -0.81% |
| Cc1nnsc1C(=O)Nc1cccc(Cl)c1C | 5.62% |
| C=CCn1c(P(C)(=O)O)nc2ccccc21 | 1.54% and 0.149% |
| COc1cccc(CC(=O)N2CCCC(CCC(=O)N3CCN(c4ccccn4)CC3)C2)c1 (stereo unspecified) | 2.68% |

| Structure (SMILES) | activation (protection from cell death) |
| --- | --- |
| CCn1c(SCC(=O)Nc2sc(C)c(C)c2C#N)nnc1C1CC1 | 4.46% |
| CCOc1ccc(NC(=O)C2CC(=O)N=C(N)S2)cc1 (stereo unspecified) | 0.442% |
| Nc1c(-c2cccc(Cl)c2)cnn1-c1cccc([N+](=O)[O-])c1 | -1.25% |
| COc1ccc(NC(=O)c2sccc2SCC#N)cc1 | -2.27% |
| CCOC(=O)C1=C(CC)Nc2ccccc2N=C1NC(=O)c1cccc(S(=O)(=O)N2CCCC2)c1 | -3.1% |
| Cc1ccc(S(=O)(=O)NCCc2nnc3ccc(SCc4cccnc4)nn23)cc1 | -0.101% |
| O=C(CCCOc1ccc(Cl)cc1Cl)NNC(=O)C1CCC1 | 3.99% |
| CCN(CC)CCNC(=O)c1ccc(NC(=O)c2c(F)cccc2Cl)cc1 | -0.132% |
| COC(=O)c1ccc(Cc2ccccc2)o1 | 55.2% (active) |
| CN1C(C)(C)CC(NC(=O)CCC(=O)NC2CC(C)(C)N(C)C(C)(C)C2)CC1(C)C | 0.679% |
| COc1ccc(S(=O)(=O)N2CCN(C(=O)c3cc(C)oc3C)CC2)cc1 | 2.28% |
| Clc1ncn(CCOc2ccccc2)c1Cl | 3.48% |
| CCN(CC)C(=O)CSc1nnc(CNc2ccc(F)cc2)n1Cc1ccco1 | 0.256% |
| Oc1ccc(/C=N/Nc2ccc(C(F)(F)F)cn2)cc1O | 30.8% |
| COC(=O)c1ccc(NC(=O)CSc2nncc3ccc(OC)c(OC)c23)cc1 | -0.335% |
| CCOC(=O)CNC(=O)N1c2ccccc2Sc2ccccc21 | -1.84% |
| O=C(c1ccc(S(=O)(=O)c2ccccc2)cc1)N1CCCCCC1 | 1.36% |
| COc1ccccc1C(=O)CSc1cccc[n+]1[O-] | -0.693% |
| Cc1nnc(Nc2ccccc2F)s1 | 0.78% |
| COc1ccc(N(CC(=O)NC2CCCCC2)S(=O)(=O)c2c(C)[nH]c(=O)[nH]c2=O)cc1 | -0.527% |
| CC(C)(C)c1ccc(/C=C2\SC(=O)N=C2N)cc1 | 2.08% |

| Structure (SMILES) | activation (protection from cell death) |
| --- | --- |
| O=C(NC(=O)N1CCSCC1)c1c(Cl)cccc1Cl | 3.73% |
| C=CCOc1c(CNn2cn[nH]c2=S)cccc1OC | -0.439% |
| COc1cc(OC)cc(/C(N)=N/O)c1 | 4.62% |
| COc1cc(OC)cc(C(=O)NC2CCN(C(=O)N3c4ccccc4Sc4ccccc43)CC2)c1 | -2.58% |
| O=C(NC(Cc1c[nH]c2ccccc12)C(=O)N/N=C/c1ccc(Br)cc1)c1cccs1 (stereo unspecified) | -2.26% |
| Cc1ccc(S(=O)(=O)N(C)C)cc1NC(=O)COC(=O)c1c(C)noc1C | 0.89% |
| Cc1c(CN2CCCCC2)c(O)n(CCO)c(=O)c1C#N | -0.121% |
| CCOC(=O)/C(=N\Nc1cc(Cl)ccc1Cl)N1CCN(C)CC1 | 7.63% |
| CCCC(=O)n1nc(NCc2ccc(OC)cc2)nc1NCc1ccc(OC)cc1 | 2.21% |
| CC(C)(C)C(=O)N1CCC[C@@]1(CO)C(=O)O | 1.03% |
| CN(C(=O)c1c(Cl)cnn1C)C12CC3CC(CC(C3)C1)C2 | -0.801% |
| COc1ccc(Br)cc1C(=O)Nc1cccc(C)c1C | 0.986% |
| COc1ccc(CC(=O)NCc2nnc(SCC(=O)Nc3ncc(C)s3)n2C)cc1 | 1.73% |
| COC(=O)c1ccc(CN(c2ccccc2OC)S(=O)(=O)c2cccs2)o1 | 0.0719% |
| Cc1nnc(NCCO)c2ccccc12 | 2% |
| C=C(Cl)COC(=O)C1C2C=CC(C2)C1C(=O)O (stereo unspecified) | -1.48% |
| Cc1cc([N+](=O)[O-])nn1CC(=O)Nc1ccc(Cc2ccncc2)cc1 | 3.27% |
| COc1ccc(-c2ccc(CCC(=O)O)n2-c2ccc(O)cc2)cc1 | 0.347% |
| COC(=O)COc1cccc2c(=O)n(CC(=O)NCc3ccccc3)ccc12 | -12.7% |
